Compounds with a hit are over-represented: about 3.1% of the library has one in this group of screens.
FBA Mtb inh: inhibits M. tuberculosis FBA enzyme | inhibition, % at 1 µM | 2.3% of 360,000 active | AID 588726 | purified M. tuberculosis FBA, fluorescence read-out | P9WQA3;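 also: 0% = vehicle and 100% = reference inhibitor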
Target sequence (P9WQA3 whole entry, looked up): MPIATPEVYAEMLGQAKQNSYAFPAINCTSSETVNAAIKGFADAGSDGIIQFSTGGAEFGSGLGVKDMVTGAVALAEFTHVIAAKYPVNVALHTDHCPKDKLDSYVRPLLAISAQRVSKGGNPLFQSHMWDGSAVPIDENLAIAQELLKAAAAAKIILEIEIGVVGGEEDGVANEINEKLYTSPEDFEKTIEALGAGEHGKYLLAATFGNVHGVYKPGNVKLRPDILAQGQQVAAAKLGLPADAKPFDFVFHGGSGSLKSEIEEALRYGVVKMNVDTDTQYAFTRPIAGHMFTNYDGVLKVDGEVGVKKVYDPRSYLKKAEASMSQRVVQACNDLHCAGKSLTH
SARS 3CLpro inh: SARS-CoV 3CLpro protease inhibition | inhibition, % at 6 µM | 0.14% of 290,000 active | P0C6X7 | recombinant SARS-CoV 3CLpro, quenched FRET peptide cleavage; in the data active = inhibition above about 12%
Mtb BioA inh: inhibitors of Mycobacterium tuberculosis BioA enzyme | purified M. tuberculosis BioA enzyme, plate reader | inhibition, % at 9.99 µM | 0.096% of 360,000 active; in the data active = inhibition above about 40%
FadD28 FP inh: blocks FadD28 binding to the bisubstrate probe; fluorescence polarization; inhibition, % at 12.5 µM; 0.22% of 360,000 active; AID 588549; in the data active = inhibition above about 8.5%, passing the limit was not always enough
GDH-TPI counter-1: inhibits GDH-TPI coupling enzymes, artifact for Mtb FBA screen. GDH-TPI coupled enzyme counterscreen, NADH absorbance. inhibition, % at 4.8 µM. 1.2% of 360,000 active. AID 588335; in the data active = inhibition above about 30%;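 also: 0% = DMSO wells and 100% = wells lacking the enzyme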
Mtb FBA inh conf: Mtb FBA inhibition, confirmed; shares compounds with FBA Mtb inh; purified M. tuberculosis FBA, fluorescence read-out; inhibition, % at 1 µM; 78% of 5,600 active; AID 651616;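 also: 0% = vehicle wells and 100% = reference inhibitor wells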
GDH-TPI counter-2: inhibits GDH-TPI coupling enzymes, flagging Mtb FBA hits. GDH-TPI coupled enzyme counterscreen, fluorescence. shares compounds with FBA Mtb inh. 81% of 5,600 active. inhibition, % at 1 µM; in the data active = inhibition above about 10%
GDH-TPI DR: counter-screen for M. tuberculosis FBA inhibitors: GDH-TPI dose response. shares compounds with FBA Mtb inh. GDH-TPI coupled enzyme assay, fluorescence, artifact counterscreen. IC50, µM. 79% of 170 active. AID 652145; call rule not given here
An asterisk follows results filed as active; . = no result given; + = active, no number. Rule as the data show it, unless noted: active = inhibition above about 27%; inactive = the rest.

SMILES | FBA Mtb inh | SARS 3CLpro inh | Mtb BioA inh | FadD28 FP inh | GDH-TPI counter-1 | Mtb FBA inh conf | GDH-TPI counter-2 | others
CC(=O)OCc1nc2sc(C)c(C)c2c(=O)[nH]1 | 0 | 3 | 0 | -2 | -4 | . | .
C[C@@H]1CN([C@@H](C)CO)C(=O)c2cc(NS(=O)(=O)c3cccs3)ccc2O[C@@H]1CN(C)Cc1ccc(Oc2ccccc2)cc1 | . | . | -2 | . | . | . | .
O=C1c2ccccc2NC(c2cccc(F)c2)N1Cc1ccco1 (configuration not stated) | 60* | -5 | 2 | -3 | 9 | 74* | 59*
CCCCn1nnnc1NCc1cccnc1 | 30* | 6 | -2 | -2 | 8 | + | +
C[C@@H]1CN([C@@H](C)CO)C(=O)c2cc(NS(C)(=O)=O)ccc2O[C@H]1CN(C)Cc1ccc(Cl)c(Cl)c1 | . | . | 2 | . | . | . | .
CCCN1CCN(C(=O)Cn2nc(C)n3c(cc4sccc43)c2=O)CC1 | 1 | -3 | 31 | -1 | 1 | . | .
CC(=O)c1ccc(S(=O)(=O)N2CCCC(N(C)CCc3ccccn3)C2)cc1 (configuration not stated) | 76* | -2 | 2 | 1 | -1 | -2 | -5
NC1=NN=C(N2N=C(c3ccccc3)CC2(O)C(F)(F)F)n2ncnc2C1 (configuration not stated) | 17 | -5 | . | 0 | 11 | . | .
CN(c1ccccc1)S(=O)(=O)c1cccc(NC(=O)CN2C(=O)NC3(CCCCC3)C2=O)c1 | 38* | . | 0 | -4 | 6 | 88* | 52*
COCC(=O)Nc1ccc2c(c1)[C@H]1C[C@@H](CC(=O)NCc3cccc(F)c3)O[C@H](CO)[C@H]1O2 | . | . | -2 | . | . | . | .
COc1ccc(NC(=O)N(C)C[C@H]2OCCCC[C@H](C)Oc3ccc(N(C)C)cc3C(=O)N([C@H](C)CO)C[C@@H]2C)cc1 | . | . | 0 | . | . | . | .
CC(C)n1ncc2c(C(=O)NCc3cccnc3)cc(C3CC3)nc21 | 54* | . | 9 | -4 | 9 | + | +
CCCN(C)C[C@@H]1OCCCC[C@@H](C)Oc2ccc(NS(=O)(=O)c3c(C)noc3C)cc2C(=O)N([C@@H](C)CO)C[C@@H]1C | . | . | 0 | . | . | . | .
Cc1cc(N2CCN(C)CC2)nc2ccc(NC(=S)N3CCN(c4ccc(Cl)cc4)CC3)cc12 | 27* | -14 | -1 | -1 | 11 | 135* | 128*
C[C@H]1CN([C@@H](C)CO)C(=O)Cc2cc(NC(=O)c3ccncc3)ccc2O[C@@H]1CN(C)Cc1ccc(C(=O)O)cc1 | . | . | 2 | . | . | . | .
COc1ccc2oc(=O)c(-c3nc(C)cs3)cc2c1 | 35* | 1 | -1 | -1 | 13 | 111* | 78*
Cc1ccccc1C(=O)N1CCN(c2ccc(N3CCOCC3)nn2)CC1 | 37* | . | 11 | -2 | 7 | 56* | 43*
CCOC(=O)N1CCC(NC(=O)CSCc2nc(-c3sccc3C)oc2C)CC1 | 40* | 0 | 1 | -1 | 16 | 1 | -1
CO[C@@H]1CN(C)C(=O)c2cc(NS(C)(=O)=O)ccc2OC[C@@H](C)N(C(=O)CC2CC2)C[C@@H]1C | . | . | -2 | . | . | . | .
Cc1oc2cc(O)ccc2c(=O)c1-c1cnn(-c2ccccc2)c1 | 41* | 7 | 2 | -3 | 14 | + | +
COc1ccccc1Oc1c(C)oc2cc(OC(=O)c3ccco3)ccc2c1=O | 55* | 4 | 1 | -1 | 14 | 119* | 111*
COc1ccc(NC(=O)Nc2ccc3c(c2)C(=O)N([C@@H](C)CO)C[C@H](C)[C@H](CN(C)C(=O)C2CCCCC2)OCCCC[C@H](C)O3)cc1 | . | . | 0 | . | . | . | .
COCC(=O)Nc1ccc2c(c1)C(=O)N(C)[C@@H]1CC[C@H](CC(=O)Nc3ccccc3)O[C@H]1CO2 | . | . | 11 | . | . | . | .
CCO[C@H]1c2c(ccc3ccc(=O)oc23)OC(C)(C)[C@H]1O | 35* | . | -1 | -3 | 9 | + | +
O=C(c1ccc(Cl)cc1[N+](=O)[O-])N1CCOCC1 | 1 | 6 | -1 | 0 | -4 | . | .
SMILES | FBA Mtb inh | SARS 3CLpro inh | Mtb BioA inh | FadD28 FP inh | GDH-TPI counter-1 | Mtb FBA inh conf | GDH-TPI counter-2 | others
Cc1cc(C)c(OCCCNC2CCCC2)c(Br)c1 | 67* | -1 | 0 | -1 | 6 | + | +
Cc1ccc(S(=O)(=O)N(C)C[C@@H]2OCCCC[C@H](C)Oc3ccc(NC(=O)c4ccncc4)cc3C(=O)N([C@@H](C)CO)C[C@H]2C)cc1 | . | . | -1 | . | . | . | .
C[C@@H]1CN([C@H](C)CO)C(=O)c2cccc(NS(=O)(=O)c3ccc(Cl)cc3)c2O[C@H]1CN(C)C(=O)Nc1cccc2ccccc12 | . | . | -2 | . | . | . | .
CCOC(=O)c1nn(-c2ccc3c(c2)OCCO3)cc1O | 31* | 5 | 2 | 0 | 4 | 93* | 65*
Cc1cccc(-c2cc3nc(-c4ccccc4)cc(N4CCC5(CC4)OCCO5)n3n2)c1 | 25 | 4 | -1 | -2 | 7 | . | .
Cc1ccc(S(=O)(=O)N(C)C[C@@H]2Oc3ccc(NS(=O)(=O)c4ccc(F)cc4)cc3C(=O)N([C@H](C)CO)C[C@H]2C)cc1 | . | . | -5 | . | . | . | .
CCOc1ccc(C(=O)CCC(=O)NCC(=O)Nc2ccc(F)c(F)c2F)cc1 | 2 | . | 0 | -1 | 6 | . | .
O=C(O)c1cccc(Nc2nc(-c3cc4ccccc4oc3=O)cs2)c1 | 28* | 5 | 0 | 0 | 20 | 84* | 72*
CCCCN(CC)C(=O)c1cc2c(=O)[nH]c3ccc(C)cc3c2s1 | 12 | 1 | 4 | -2 | 9 | . | .
COc1cc(Cn2c3ccc(NC(=S)NCc4ccc(C)cc4)cc3c(=O)n2C)ccc1F | 38* | . | 0 | -1 | 6 | 180* | 138*
CCCNC(=O)N1[C@H](CO)[C@H](c2ccc(C3=CCCC3)cc2)[C@@H]1CNC(=O)CC | . | . | -4 | . | . | . | .
NC(=O)c1ccccc1N/C=C1\CCCCC1=O | 28* | -3 | . | -1 | 3 | 91* | 73*
CC1=C(C)C(=O)N(C(C)CCc2ccccc2)C1=O (configuration not stated) | 40* | -5 | 1 | -4 | 8 | 89* | 75*
c1cncc(C2Nc3ccccc3-c3nc4ccccc4n32)c1 (configuration not stated) | 36* | 1 | 0 | -3 | 8 | 115* | 92*
CC(C)Oc1ccc(/C=C(\C#N)C(=O)NC2CC2)cc1 | -4 | . | 0 | -4 | 16 | . | .
CC(C)NC(=O)Nc1cccc2c1O[C@@H](CN(C)Cc1ccccc1)[C@@H](C)CN([C@H](C)CO)C2=O | . | . | 1 | . | . | . | .
O=C(NCCc1ccccc1)c1cnc2ccccn2c1=O | 105* | -4 | -1 | -3 | 30 | 113* | 88*
COC(=O)c1cn(-c2ccccc2)nc1-c1ccccc1 | 36* | 0 | 3 | 2 | -8 | 73* | 56*
CC(C)NC(=O)Nc1ccc2c(c1)C(=O)N(C)[C@H]1CC[C@H](CC(=O)NC3CCCCC3)O[C@H]1CO2 | . | . | 9 | . | . | . | .
C[C@@H]1CN([C@H](C)CO)C(=O)c2cc(NS(=O)(=O)c3ccc(Cl)cc3)ccc2O[C@@H]1CN(C)Cc1ccc(C(=O)O)cc1 | . | . | -1 | . | . | . | .

Screens (PubChem)
